Assay in all cases: DAPPL (digital affinity profiling via proximity ligation, sequencing); 10 mM Tris-HCl pH 7.5, 50 mM NaCl, 1 mM DTT, 4% glycerol, room temperature, 30 min; GST-TFs on glutathione beads, 16-mer random dsDNA library, 0.1% formaldehyde crosslink after washing; high values mean tight binding
Holding throughout (details): protein: recombinant; tags: N-terminal GST; dsDNA, one strand shown

Test [1] concerns the target T1, ERG (Homo sapiens, UniProt P11308 1-479).
T1 sequence: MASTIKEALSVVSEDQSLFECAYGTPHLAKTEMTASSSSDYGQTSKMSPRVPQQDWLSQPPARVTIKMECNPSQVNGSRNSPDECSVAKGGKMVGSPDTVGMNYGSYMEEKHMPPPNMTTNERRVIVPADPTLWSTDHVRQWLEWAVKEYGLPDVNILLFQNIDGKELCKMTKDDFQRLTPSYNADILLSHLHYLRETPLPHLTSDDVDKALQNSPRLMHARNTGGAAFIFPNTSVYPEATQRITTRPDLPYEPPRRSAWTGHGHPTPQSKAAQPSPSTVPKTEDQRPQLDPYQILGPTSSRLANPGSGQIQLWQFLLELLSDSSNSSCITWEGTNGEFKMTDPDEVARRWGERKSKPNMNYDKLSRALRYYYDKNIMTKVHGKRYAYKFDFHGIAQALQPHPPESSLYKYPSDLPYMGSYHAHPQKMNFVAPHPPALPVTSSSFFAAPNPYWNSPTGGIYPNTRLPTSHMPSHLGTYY
The procedure, abridged: (§1)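 Binding signal is each hexamer's read frequency for a factor divided by its frequency in the tag-only sample. The factors were GST-fused human transcription factors from yeast, captured on glutathione beads, DNA-barcoded and pooled with that sample. Pools were incubated with 200 nmole of a random double-stranded 16-mer DNA library in Tris/NaCl/DTT/glycerol buffer at room temperature for 30 min, then washed, crosslinked with 0.1% formaldehyde, proximity-ligated with BsaI/T4 ligase (1 h, 37 °C), PCR-amplified and sequenced on an Illumina NextSeq500.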

Test [2] concerns the target SPIB (Homo sapiens, UniProt Q01892 1-262). The procedure, abridged: as §1
Test [3] addresses T2, ELK4 (Homo sapiens, UniProt P28324-2 1-405).
T2 sequence: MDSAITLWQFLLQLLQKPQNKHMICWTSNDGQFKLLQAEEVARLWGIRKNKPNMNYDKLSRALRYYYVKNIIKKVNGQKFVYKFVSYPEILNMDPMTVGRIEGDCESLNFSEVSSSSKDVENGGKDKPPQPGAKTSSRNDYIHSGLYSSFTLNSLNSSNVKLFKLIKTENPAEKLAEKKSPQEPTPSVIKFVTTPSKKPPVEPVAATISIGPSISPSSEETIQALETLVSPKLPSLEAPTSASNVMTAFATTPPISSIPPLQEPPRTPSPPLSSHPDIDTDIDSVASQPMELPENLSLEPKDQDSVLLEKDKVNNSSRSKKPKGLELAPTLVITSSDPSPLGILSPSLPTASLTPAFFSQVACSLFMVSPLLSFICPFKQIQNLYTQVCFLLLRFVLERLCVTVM
In outline:
as §1

Test [4] has as its target T3, ETV3L (Homo sapiens, UniProt Q6ZN32 1-361).
T3 sequence: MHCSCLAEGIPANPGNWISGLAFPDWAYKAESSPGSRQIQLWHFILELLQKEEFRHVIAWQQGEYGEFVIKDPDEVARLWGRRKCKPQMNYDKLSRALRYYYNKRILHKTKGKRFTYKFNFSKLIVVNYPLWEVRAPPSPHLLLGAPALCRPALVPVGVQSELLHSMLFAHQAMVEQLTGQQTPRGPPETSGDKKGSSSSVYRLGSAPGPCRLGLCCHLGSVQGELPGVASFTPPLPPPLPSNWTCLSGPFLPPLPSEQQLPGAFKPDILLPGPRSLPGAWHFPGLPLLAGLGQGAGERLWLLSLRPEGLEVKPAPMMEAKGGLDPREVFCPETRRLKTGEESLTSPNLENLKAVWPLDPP
The procedure, abridged:
as §1

Test [5] has as its target T4, ETS2 (Homo sapiens, UniProt P15036 1-469).
T4 sequence: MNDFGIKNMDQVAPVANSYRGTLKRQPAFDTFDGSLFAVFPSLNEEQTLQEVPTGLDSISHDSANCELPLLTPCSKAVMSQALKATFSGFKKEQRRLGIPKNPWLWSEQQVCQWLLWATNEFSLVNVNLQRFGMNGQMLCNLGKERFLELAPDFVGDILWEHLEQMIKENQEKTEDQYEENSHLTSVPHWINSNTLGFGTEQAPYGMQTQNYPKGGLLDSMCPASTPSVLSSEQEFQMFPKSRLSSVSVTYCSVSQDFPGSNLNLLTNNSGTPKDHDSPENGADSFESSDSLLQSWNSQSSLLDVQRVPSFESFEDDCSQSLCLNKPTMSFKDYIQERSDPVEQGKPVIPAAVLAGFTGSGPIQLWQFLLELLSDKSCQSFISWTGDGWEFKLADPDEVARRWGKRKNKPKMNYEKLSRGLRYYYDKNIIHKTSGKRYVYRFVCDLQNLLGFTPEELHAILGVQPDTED
In outline:
as §1

In test [6] the target is T5, FEV (Homo sapiens, UniProt Q99581 1-238).
T5 sequence: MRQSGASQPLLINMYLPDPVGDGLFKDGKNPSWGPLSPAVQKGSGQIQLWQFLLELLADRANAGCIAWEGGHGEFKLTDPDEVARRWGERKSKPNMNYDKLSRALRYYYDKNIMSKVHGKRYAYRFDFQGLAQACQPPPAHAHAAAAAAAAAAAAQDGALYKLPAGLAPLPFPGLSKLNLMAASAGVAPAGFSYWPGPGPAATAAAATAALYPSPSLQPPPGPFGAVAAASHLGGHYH
In outline: as §1

Test [7] addresses T6, ETV2 (Homo sapiens, UniProt O00321 1-342).
T6 sequence: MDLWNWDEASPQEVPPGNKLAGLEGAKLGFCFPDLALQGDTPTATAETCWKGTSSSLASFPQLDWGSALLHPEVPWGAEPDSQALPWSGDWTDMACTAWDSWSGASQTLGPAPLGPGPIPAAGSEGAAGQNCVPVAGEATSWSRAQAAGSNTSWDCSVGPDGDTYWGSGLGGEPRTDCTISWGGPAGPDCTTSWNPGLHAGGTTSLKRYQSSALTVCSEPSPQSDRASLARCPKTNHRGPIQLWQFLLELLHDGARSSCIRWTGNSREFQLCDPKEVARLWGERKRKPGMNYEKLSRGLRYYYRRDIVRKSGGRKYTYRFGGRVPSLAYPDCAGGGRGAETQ
In outline: as §1

The target in test [8] is T7, ETV3 (Homo sapiens, UniProt P41162-2 1-143).
T7 sequence: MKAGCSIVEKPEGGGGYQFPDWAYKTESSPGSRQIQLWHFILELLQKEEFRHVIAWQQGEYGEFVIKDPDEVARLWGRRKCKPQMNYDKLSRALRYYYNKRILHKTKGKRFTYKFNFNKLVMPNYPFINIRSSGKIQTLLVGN
The procedure, abridged:
as §1

Test [9] addresses T8, ELF3 (Homo sapiens, UniProt P78545 1-371).
T8 sequence: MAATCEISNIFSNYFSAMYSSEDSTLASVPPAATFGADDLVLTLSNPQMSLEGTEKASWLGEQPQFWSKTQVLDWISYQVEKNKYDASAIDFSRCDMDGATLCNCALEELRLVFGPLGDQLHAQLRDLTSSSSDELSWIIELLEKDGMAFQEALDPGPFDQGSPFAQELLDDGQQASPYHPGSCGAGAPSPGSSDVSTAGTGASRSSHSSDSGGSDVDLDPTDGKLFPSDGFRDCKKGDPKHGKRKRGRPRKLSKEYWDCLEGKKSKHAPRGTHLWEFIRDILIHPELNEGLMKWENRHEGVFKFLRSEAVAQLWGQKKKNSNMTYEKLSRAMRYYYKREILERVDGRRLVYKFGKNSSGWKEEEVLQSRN
In outline: as §1

In test [10] the target is T9, SPDEF (Homo sapiens, UniProt O95238 1-335).
T9 sequence: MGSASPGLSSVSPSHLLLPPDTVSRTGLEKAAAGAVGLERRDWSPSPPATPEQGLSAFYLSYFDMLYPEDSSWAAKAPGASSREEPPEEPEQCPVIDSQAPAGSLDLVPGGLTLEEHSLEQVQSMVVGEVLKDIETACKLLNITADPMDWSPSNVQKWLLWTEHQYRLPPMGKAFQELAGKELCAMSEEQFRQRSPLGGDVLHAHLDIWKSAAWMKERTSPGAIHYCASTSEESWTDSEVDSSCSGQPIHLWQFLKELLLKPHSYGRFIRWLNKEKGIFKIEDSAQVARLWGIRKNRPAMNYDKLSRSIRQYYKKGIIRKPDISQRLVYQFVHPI
The procedure, abridged: as §1

Chain of SPIB (Q01892 whole entry): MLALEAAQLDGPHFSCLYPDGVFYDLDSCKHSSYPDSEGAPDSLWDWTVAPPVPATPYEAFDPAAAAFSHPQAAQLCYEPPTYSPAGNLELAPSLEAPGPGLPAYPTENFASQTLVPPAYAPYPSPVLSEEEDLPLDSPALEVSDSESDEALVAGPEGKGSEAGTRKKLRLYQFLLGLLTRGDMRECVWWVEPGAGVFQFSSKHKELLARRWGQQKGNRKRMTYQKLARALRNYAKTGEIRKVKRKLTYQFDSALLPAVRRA

ACGCGT: the binding signal in test [1] was 1 fold enrichment (6-mer frequency, TF over GST control); in test [2], 1.04 fold enrichment (6-mer frequency, TF over GST control); in test [3] it was 1.1 fold enrichment (6-mer frequency, TF over GST control); in test [4] it was 1.02 fold enrichment (6-mer frequency, TF over GST control); in test [5] it was 1.01 fold enrichment (6-mer frequency, TF over GST control).
In the case of TGGGAC, the binding signal is 1 fold enrichment (6-mer frequency, TF over GST control) in test [6]; 1.03 fold enrichment (6-mer frequency, TF over GST control) in [3]; 1.14 fold enrichment (6-mer frequency, TF over GST control) in [7].
Turning to GTAGCG, the binding signal is 1.01 fold enrichment (6-mer frequency, TF over GST control) in test [3] and 1.01 fold enrichment (6-mer frequency, TF over GST control) in test [8].
Regarding GCAAAG, the binding signal in test [7] was 1.12 fold enrichment (6-mer frequency, TF over GST control).
As for TGTTAG, the binding signal was 1.13 fold enrichment (6-mer frequency, TF over GST control) in test [3]; 1.03 fold enrichment (6-mer frequency, TF over GST control) in [7]; 1 fold enrichment (6-mer frequency, TF over GST control) in test [9]; 1.03 fold enrichment (6-mer frequency, TF over GST control) in test [10].
